The source of these data is PubChem BioAssay (EPA / NIEHS).

Where “and” joins values, the source holds several entries; their conditions need not be identical. Equal entries are not always repeated. A structure can be active in one record and inactive in another. Calls of active or inactive are those of the source. Rule for the calls: active = hit-call score of the fitted dose curve at least 0.9, where 1 is the maximum; inactive = score below 0.9.

Read-out in experiment [1]: E-selectin (Homo sapiens) (UniProt P16581)
Briefly: BSK_3C_Eselectin: BioMAP Diversity Plus: 3C Assay for Eselectin Biomarker Activity (AID 2283015).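 For outcome: cell surface E-selectin protein quantified by ELISA 24 h after dosing.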 The note with it: primary human endothelial cells (HUVEC); actives raise or lower the signal. A digest of the protocol:
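HUVEC, 3C stimulation; compound exposure 24 h; E-selectin by ELISA; gain- or loss-of-signal fitted bidirectionally vs DMSO baseline.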

Read-out in experiment [2]: Human Leukocyte Antigen - DR isotype (HLADR), HLA-DRA (gene 3122)
Briefly: BSK_3C_HLADR: BioMAP Diversity Plus: 3C Assay for Human Leukocyte Antigen - DR isotype (HLADR) Biomarker Activity (AID 2283019). As to conditions: primary human endothelial cells (HUVEC); actives raise or lower the signal. Put shortly: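 HUVEC, 3C stimulation, 24 h post-dose; HLA-DR by ELISA; bidirectional curve fit vs DMSO baseline; gain or loss of signal scored.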

Read-out in experiment [3]: Matrix Metallopeptidase 1 (MMP1), MMP1 (gene 4312)
Kind of experiment: BSK_BE3C_MMP1: BioMAP Diversity Plus: BE3C Assay for Matrix Metallopeptidase 1 (MMP1) Biomarker Activity (AID 2283024). As to conditions: primary human bronchial epithelial cells; actives raise or lower the signal. Put shortly: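 ELISA measurement of MMP-1 after 24 h compound exposure of primary human bronchial epithelial cells. Changes in either direction fitted relative to DMSO; parallel SRB staining checked overt cytotoxicity.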

Read-out in experiment [4]: Pselectin, SELP (gene 6403)
Briefly: BSK_4H_Pselectin: BioMAP Diversity Plus: 4H Assay for Pselectin Biomarker Activity (AID 2283026). The note with it: primary human endothelial cells (HUVEC); actives raise or lower the signal. A digest of the protocol:
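ELISA of surface P-selectin on HUVEC, 24 h after dosing, with parallel SRB staining (0.1% after 10% TCA fixation, 560 nm) for overt cytotoxicity. Activity fitted in both directions relative to DMSO.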

Read-out in experiment [5]: Human Leukocyte Antigen - DR isotype (HLADR), HLA-DRA (gene 3122)
Kind of experiment: BSK_BE3C_HLADR: BioMAP Diversity Plus: BE3C Assay for Human Leukocyte Antigen - DR isotype (HLADR) Biomarker Activity (AID 2283032). As to conditions: primary human bronchial epithelial cells; actives raise or lower the signal. Put shortly: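 Cell-surface HLA-DR ELISA readout at 24 h after dosing in the BE3C primary human lung bronchial epithelial system; gain or loss of signal against DMSO, with parallel sulforhodamine B staining of total protein for overt cytotoxicity.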

Read-out in experiment [6]: Interferon-gamma inducible Protein 10 (IP10), CXCL10 (gene 3627)
Kind of experiment: BSK_BE3C_IP10: BioMAP Diversity Plus: BE3C Assay for Interferon-gamma inducible Protein 10 (IP10) Biomarker Activity (AID 2283034). The note with it: primary human bronchial epithelial cells; actives raise or lower the signal. Put shortly:
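IP-10 quantified by ELISA in human primary bronchial epithelial cell cultures at 24 hours post-dosing. Gain or loss of signal fitted relative to DMSO; parallel SRB staining assessed overt cytotoxicity.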

Read-out in experiment [7]: urokinase plasminogen activator (uPA), PLAU (gene 5328)
Kind of experiment: BSK_BE3C_uPA: BioMAP Diversity Plus: BE3C Assay for urokinase plasminogen activator (uPA) Biomarker Activity (AID 2283038).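 Note: uPA protein level quantified by ELISA in cell cultures; uPA read one day after compound addition.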 As to conditions: primary human bronchial epithelial cells; actives raise or lower the signal. A digest of the protocol:
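ELISA read-out of uPA in human lung primary bronchial epithelial cultures, 24 h post-dosing. Gain or loss of signal fitted bidirectionally relative to DMSO baseline; cytotoxicity checked in parallel cultures via SRB total protein stain.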

Read-out in experiment [8]: Interleukin-6 (IL6), IL6 (gene 3569)
Kind of experiment: BSK_CASM3C_IL6: BioMAP Diversity Plus: CASM3C Assay for Interleukin-6 (IL6) Biomarker Activity for (AID 2283040). As to conditions: primary human coronary artery smooth muscle cells; actives raise or lower the signal.

Read-out in experiment [9]: Macrophage colony-stimulating factor (MCSF), CSF1 (gene 1435)
Kind of experiment: BSK_CASM3C_MCSF: BioMAP Diversity Plus: CASM3C Assay for Macrophage colony-stimulating factor (MCSF) Biomarker Activity (AID 2283044).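 Note: M-CSF protein amount quantified by ELISA after 24 h exposure.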 As to conditions: primary human coronary artery smooth muscle cells; actives raise or lower the signal.

Read-out in experiment [10]: Low-density lipoprotein receptor (LDLR), LDLR (gene 3949)
Briefly: BSK_CASM3C_LDLR: BioMAP Diversity Plus: CASM3C Assay for Low-density lipoprotein receptor (LDLR) Biomarker Activity (AID 2283045).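 Note: LDLR protein level on the cell surface quantified by ELISA.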 As to conditions: primary human coronary artery smooth muscle cells; actives raise or lower the signal.

Read-out in experiment [11]: Tissue Factor, F3 (gene 2152)
Briefly: BSK_CASM3C_TissueFactor: BioMAP Diversity Plus: CASM3C Assay for Tissue Factor Biomarker Activity (AID 2283052).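 Note: cell surface tissue factor protein level read by ELISA.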 As to conditions: primary human coronary artery smooth muscle cells; actives raise or lower the signal.

Read-out in experiment [12]: Urokinase-type plasminogen activator receptor (uPAR), PLAUR (gene 5329)
Briefly: BSK_CASM3C_uPAR: BioMAP Diversity Plus: CASM3C Assay for Urokinase-type plasminogen activator receptor (uPAR) Biomarker Activity (AID 2283054).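 Note: cell-surface uPAR protein level quantified by ELISA.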 As to conditions: primary human coronary artery smooth muscle cells; actives raise or lower the signal.

Read-out in experiment [13]: Collagen III, COL3A1 (gene 1281)
Briefly: BSK_hDFCGF_CollagenIII: BioMAP Diversity Plus: hDFCGF Assay for Collagen III Biomarker Activity (AID 2283056). As to conditions: primary human foreskin fibroblasts; actives raise or lower the signal. A digest of the protocol:
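hDFCGF primary human dermal fibroblasts; 24 h chemical exposure; collagen III by ELISA; bidirectional curve fit vs DMSO baseline (gain or loss of signal).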

Read-out in experiment [14]: Epidermal growth factor receptor (EGFR), EGFR (gene 1956)
Kind of experiment: BSK_hDFCGF_EGFR: BioMAP Diversity Plus: hDFCGF Assay for Epidermal growth factor receptor (EGFR) Biomarker Activity (AID 2283057). The note with it: primary human foreskin fibroblasts; actives raise or lower the signal. Put shortly:
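EGFR levels by ELISA in human dermal fibroblast cultures, 24 h post-treatment, fitted bidirectionally versus DMSO. Parallel wells stained with sulforhodamine B to detect overt cytotoxicity.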

Read-out in experiment [15]: Vascular cell adhesion molecule 1 (VCAM1), VCAM1 (gene 7412)
Kind of experiment: BSK_hDFCGF_VCAM1: BioMAP Diversity Plus: hDFCGF Assay for Vascular cell adhesion molecule 1 (VCAM1) Biomarker Activity (AID 2283065).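 For AC50: VCAM-1 protein level quantified by ELISA after 24 h chemical exposure.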 The note with it: primary human foreskin fibroblasts; actives raise or lower the signal. A digest of the protocol: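 ELISA read-out of VCAM-1 on human skin fibroblasts, 24 h post-dose; gain or loss of signal fitted bidirectionally against DMSO baseline.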

Read-out in experiment [16]: Intercellular Adhesion Molecule 1 (ICAM1), ICAM1 (gene 3383)
Briefly: BSK_KF3CT_ICAM1: BioMAP Diversity Plus: KF3CT Assay for Intercellular Adhesion Molecule 1 (ICAM1) Biomarker Activity (AID 2283067). As to conditions: primary human keratinocytes with fibroblasts; actives raise or lower the signal. Put shortly:
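ELISA readout of ICAM-1; KF3CT human skin co-culture (keratinocytes + foreskin fibroblasts), 24 h post-dose; gain/loss fit vs DMSO baseline.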

Read-out in experiment [17]: CD40, CD40 (gene 958)
Kind of experiment: BSK_LPS_CD40: BioMAP Diversity Plus: LPS Assay for CD40 Biomarker Activity (AID 2283076). As to conditions: primary human HUVEC with PBMC; actives raise or lower the signal. Put shortly:
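ELISA readout of CD40 in HUVEC/PBMC co-culture (BSK_LPS system), 24 h post-dosing; bidirectional curve fit, DMSO baseline; parallel SRB total-protein staining for cytotoxicity.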

Read-out in experiment [18]: E-selectin (Homo sapiens) (UniProt P16581)
Briefly: BSK_LPS_Eselectin: BioMAP Diversity Plus: LPS Assay for Eselectin Biomarker Activity (AID 2283077). As to conditions: primary human HUVEC with PBMC; actives raise or lower the signal. A digest of the protocol:
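ELISA readout of E-selectin, 24 h post-dose, HUVEC + PBMC co-culture (LPS system). Gain or loss of signal vs DMSO baseline, bidirectional fit.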

Read-out in experiment [19]: Interleukin-1 alpha (IL1a), IL1A (gene 3552)
Kind of experiment: BSK_LPS_IL1a: BioMAP Diversity Plus: LPS Assay for Interleukin-1 alpha (IL1a) Biomarker Activity (AID 2283080). The note with it: primary human HUVEC with PBMC; actives raise or lower the signal. A digest of the protocol:
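HUVEC/PBMC co-culture, LPS system; 24 h after dosing; IL-1a by ELISA; gain or loss of signal fitted bidirectionally vs DMSO baseline.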

Experiment [20] is described as follows: BSK_LPS_PGE2: BioMAP Diversity Plus: LPS Assay for Prostaglandin E2 (PGE2) Biomarker Activity (AID 2283082).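 For AC50: secreted prostaglandin E2 measured by ELISA in LPS-stimulated co-culture.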 As to conditions: primary human HUVEC with PBMC; actives raise or lower the signal. A digest of the protocol:
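PGE2 release measured by ELISA in an LPS-activated co-culture of human umbilical vein endothelial cells and peripheral blood mononuclear cells, read at 24 h post-dosing. DMSO served as baseline for bidirectional curve fitting.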

Chain of E-selectin (Homo sapiens) (P16581 whole entry, looked up): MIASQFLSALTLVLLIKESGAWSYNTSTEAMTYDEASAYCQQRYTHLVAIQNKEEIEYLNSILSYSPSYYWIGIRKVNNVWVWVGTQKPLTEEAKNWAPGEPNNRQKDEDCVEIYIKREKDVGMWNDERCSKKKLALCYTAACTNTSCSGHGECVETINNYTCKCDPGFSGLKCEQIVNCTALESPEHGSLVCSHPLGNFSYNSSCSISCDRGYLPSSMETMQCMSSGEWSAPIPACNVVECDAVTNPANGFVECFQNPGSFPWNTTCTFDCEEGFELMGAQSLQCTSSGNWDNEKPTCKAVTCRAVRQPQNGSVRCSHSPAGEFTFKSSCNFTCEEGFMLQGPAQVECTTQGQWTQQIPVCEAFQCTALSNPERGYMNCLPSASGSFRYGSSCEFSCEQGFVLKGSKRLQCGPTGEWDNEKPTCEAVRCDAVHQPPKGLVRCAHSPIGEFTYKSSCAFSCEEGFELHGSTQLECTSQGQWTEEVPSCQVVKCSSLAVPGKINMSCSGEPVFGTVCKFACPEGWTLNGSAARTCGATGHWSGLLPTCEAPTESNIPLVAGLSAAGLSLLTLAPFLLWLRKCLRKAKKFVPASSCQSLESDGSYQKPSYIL

As for `CCC[Si](OC(C)=O)(OC(C)=O)OC(C)=O`, the result in experiment [1], in experiment [2], in [3], in experiment [4], in [5] and in experiment [6] was inactive. The outcome in experiment [7], in experiment [8], in [9], in experiment [10], in [11] and in experiment [12] was inactive. Moreover, the result in experiment [13], in [14], in experiment [15], in [16], in experiment [17] and in experiment [18] was inactive. For the same molecule, the result in [19] and in experiment [20] was inactive. Besides, the half-maximal activity concentration (AC50) in experiment [12] is 3.83 µM (active).

`COc1cc(CNC(=O)CCCC/C=C/C(C)C)ccc1O`: the outcome in [1], in [4], in experiment [5], in experiment [6], in experiment [7] and in experiment [8] was inactive. In addition, the outcome in experiment [9], in [10], in experiment [11], in experiment [12], in experiment [13] and in experiment [14] was inactive. Also, the outcome in experiment [15], in [16], in experiment [17], in [18] and in experiment [19] was inactive. Further, the AC50 in experiment [2] is 20 µM (active) and 9.23 µM (active); in experiment [3], 14.4 µM (active) and 14 µM (active); in experiment [15], 0.384 µM (active); in experiment [20], 4.62 µM (active) and 2.9 µM (active).

`CC[N+](CC)(CC(=O)Nc1c(C)cccc1C)Cc1ccccc1`: the result in experiment [1], in [2], in experiment [3], in experiment [4], in [5] and in experiment [6] was inactive. Further, the result in [7], in [8], in experiment [9], in experiment [10], in [11] and in experiment [12] was inactive. In addition, the result in experiment [13], in experiment [14], in [15], in experiment [16], in [17] and in [18] was inactive. In addition, the result in experiment [19] and in experiment [20] was inactive.

For `CCCCC(CC)COC(=O)C=Cc1ccc(OC)cc1` (stereo not given), the AC50 in experiment [1] was 27.5 µM (active) and 11.4 µM (active); in experiment [2], 30.4 µM (active) and 22.1 µM (active); in experiment [4] it was 33.3 µM (active) and 38.7 µM (active); in experiment [11] it was 6.67 µM (active); in experiment [13], 9.77 µM (active) and 7.79 µM (active); in experiment [17], 20 µM (active). The AC50 in experiment [18] is 13.2 µM (active). Further, the outcome in [3], in experiment [5], in [6], in experiment [7], in experiment [8] and in experiment [9] was inactive. Also, the outcome in experiment [10], in [11], in experiment [12], in [14], in experiment [15] and in [16] was inactive. Also, the outcome in experiment [17], in experiment [18], in [19] and in experiment [20] was inactive.

With `COc1ccc(C(=O)c2ccccc2O)c(O)c1`, the outcome in experiment [1], in experiment [2], in experiment [3], in experiment [4], in experiment [5] and in [6] was inactive. Besides, the outcome in [7], in experiment [8], in experiment [9], in [10], in [11] and in experiment [12] was inactive. Also, the outcome in [13], in experiment [14], in [15], in experiment [16], in experiment [17] and in experiment [18] was inactive. The result in experiment [19] was inactive. The AC50 in experiment [2] is 20 µM (active); in experiment [4], 20 µM (active); in experiment [13] it was 7.73 µM (active); in [20], 6.03 µM (active).

For the molecule `CC[N+](CC)(CC(=O)Nc1c(C)cccc1C)Cc1ccccc1` (tested in a mixture with another compound), the outcome in [1], in experiment [2], in [3], in [4], in experiment [5] and in experiment [6] was inactive. The outcome in experiment [7], in [8], in experiment [9], in experiment [10], in experiment [11] and in experiment [12] was inactive. In addition, the result in [13], in [14], in experiment [15], in experiment [16], in experiment [17] and in experiment [18] was inactive. Also, the result in experiment [19] and in experiment [20] was inactive. For the same molecule, the AC50 was 5.41 µM (active) in experiment [9] and 0.591 µM (active) in experiment [10].

Consider `C1CN(CCOCCN2CCOCC2)CCO1`, for which the result in experiment [1], in [2], in experiment [3], in experiment [4], in [5] and in experiment [6] was inactive. The outcome in experiment [7], in [8], in experiment [9], in experiment [10], in experiment [11] and in [12] was inactive. The result in experiment [13], in experiment [14], in [15], in [16], in experiment [17] and in experiment [18] was inactive. The outcome in [19] and in experiment [20] was inactive.
